We go through 15 compounds from PMC5540273 (PLoS ONE, 2017).

In one assay the test system is CDC2L2. The settings on record: concentration: 1 μM, replicates: in singlicate; n = 1.
The subject of the next assay is T1, CDC2L5.
T1 construct: gene CDK13
The settings on record: n = 1.

A further assay has as its system T2, CDK11.
T2 construct: gene CDK19
Particulars: concentration: 1 μM, replicates: in singlicate; n = 1.

The subject of the next assay is CDK2. Particulars: concentration: 1 μM, replicates: in singlicate; n = 1.
A further assay deals with CDK3. The settings on record: concentration: 1 μM, replicates: in singlicate; n = 1.
Another assay has as its system CDK4-cyclinD1. Particulars: n = 1.
The subject of a further assay is CDK4-cyclinD3. Particulars: n = 1.
The subject of a further assay is CDK4. Particulars: n = 1.
For the next assay, the system named is CDK5. The settings on record: concentration: 1 μM, replicates: in singlicate; n = 1.
The next assay deals with CDK7. The settings on record: concentration: 1 μM, replicates: in singlicate; n = 1.
[1] abbreviates: concentration: 1 μM, replicates: in singlicate.

The structures appear in SMILES notation. Like-named read-outs stand apart in the source and are kept apart here.
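Also: KINOMEscan kinase panel screen.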

Turning to `Cn1cc(-c2cnc(N)c3c(-c4ccc5c(c4)CCN5C(=O)Cc4ccccc4)csc23)cn1` [GSK2593074], the “%Inh” value is listed as 1% in the assay on CDC2L2; 0% in the assay on CDC2L5 (1 µM); 18% in the assay on CDK11; 0% with CDK2; 1% with CDK3; 0% in the assay with CDK4-cyclinD1 (1 µM). The “%Inh” value in the assay on CDK4-cyclinD3 (1 µM) was 0%; in the assay on CDK4 (1 µM) it was 0%; in the assay on CDK5, 2%; in the assay with CDK7 it was 19%.
For `Cl.N#CCc1ccc(Nc2nccc(Nc3ccc(Oc4ccccc4)cc3)n2)cc1` [GW639905], the “%Inh” value with CDC2L2 is reported as 1%; in the assay on CDC2L5 (setting [1]), 0%; in the assay with CDK11, 0%; in the assay with CDK2, 0%; with CDK3, 4%; with CDK4-cyclinD1 (setting [1]), 0%. The “%Inh” value turned out to be 3% in the assay with CDK4-cyclinD3 (setting [1]), 0% in the assay on CDK4 (setting [1]), 0% in the assay on CDK5 and 0% in the assay on CDK7.
With `COC(=O)Nc1nc2ccc(Oc3ccc(CC(=O)Nc4cc(C(F)(F)F)ccc4F)cc3)cc2[nH]1` [GW680903], the “%Inh” value in the assay with CDC2L2 was found to be 8%; in the assay on CDC2L5 (setting [1]), 0%; in the assay on CDK11, 0%; in the assay on CDK2 it was 0%; in the assay on CDK3 it was 11%; in the assay with CDK4-cyclinD1 (setting [1]), 27%. In addition, the “%Inh” value in the assay on CDK4-cyclinD3 (setting [1]) is 4%; with CDK4 (setting [1]) it was 10%; with CDK5 it was 0%; in the assay with CDK7, 0%.
Consider `COC(=O)Nc1nc2cc(Oc3ccc(NC(=O)Nc4cccc(SC)c4)cc3)ccc2[nH]1.Cl` [GW697999], for which the “%Inh” value in the assay with CDC2L2 was determined as 1%; in the assay on CDC2L5 (setting [1]), 0%; with CDK11 it was 8%; in the assay with CDK2, 0%; in the assay with CDK3, 8%; with CDK4-cyclinD1 (setting [1]), 34%. Moreover, the “%Inh” value in the assay on CDK4-cyclinD3 (setting [1]) is on record as 0%; with CDK4 (setting [1]), 49%; in the assay with CDK5 it was 0%; with CDK7 it was 54%.
Turning to `Cl.Cl.NC(CNC(=O)c1cc(Br)c(-c2ccnc3[nH]ccc23)s1)c1ccccc1` (stereo not drawn) [GSK1322949], the “%Inh” value in the assay on CDC2L2 came to 9%; in the assay with CDC2L5 (setting [1]), 0%; in the assay with CDK11 it was 42%; in the assay with CDK2 it was 0%; with CDK3, 25%; in the assay with CDK4-cyclinD1 (setting [1]) it was 17%. Besides, the “%Inh” value in the assay with CDK4-cyclinD3 (setting [1]) is 0%; in the assay with CDK4 (setting [1]) it was 23%; in the assay on CDK5, 0%; in the assay with CDK7 it was 47%.
For `Cn1cc(-c2ccc3c(c2)CCN3C(=O)Cc2cc(F)cc(C(F)(F)F)c2)c2c(N)ncnc21` [GSK2635225], the “%Inh” value is listed as 24% in the assay with CDC2L2; 0% in the assay with CDC2L5 (setting [1]); 95.2% in the assay on CDK11; 6% with CDK2; 4% in the assay with CDK3; 0% in the assay on CDK4-cyclinD1 (setting [1]). The “%Inh” value in the assay on CDK4-cyclinD3 (setting [1]) is 0%; in the assay with CDK4 (setting [1]), 32%; in the assay with CDK5, 0%; in the assay with CDK7, 11%.
For the compound `Cc1ccc(C)c(NC(=O)Nc2ccc(C)c(-c3ccc(C(=O)Nc4ccncc4)cc3)c2)c1` [GSK1398473], the “%Inh” value with CDC2L2 was determined as 5%; in the assay on CDC2L5 (setting [1]) it was 0%; in the assay with CDK11, 74%; in the assay on CDK2, 0%; in the assay with CDK3, 0%; in the assay with CDK4-cyclinD1 (setting [1]), 0%. Also, the “%Inh” value stood at 2% with CDK4-cyclinD3 (setting [1]), 0% in the assay with CDK4 (setting [1]), 2% with CDK5 and 0% with CDK7.
Consider `Cc1ccc(NC(=O)c2ccc(Cl)c(Cl)c2)cc1-c1ccc(C(=O)Nc2ccncc2)cc1` [GSK1398460], for which the “%Inh” value worked out at 14% in the assay with CDC2L2; 0% in the assay with CDC2L5 (setting [1]); 13% in the assay on CDK11; 0% with CDK2; 5% with CDK3; 0% with CDK4-cyclinD1 (setting [1]). Also, the “%Inh” value with CDK4-cyclinD3 (setting [1]), in the assay on CDK4 (setting [1]), in the assay with CDK5 and in the assay on CDK7 was 0% in each case.
Take `COc1cc(Nc2nccc(N3CCC(NC(=O)Nc4ccc5c(c4)OCO5)C3)n2)cc(OC)c1OC` (stereo not drawn) [GSK1379766]: the “%Inh” value with CDC2L2 stood at 18%; in the assay with CDC2L5 (setting [1]), 0%; with CDK11, 2%; in the assay on CDK2, 0%; in the assay with CDK3, 2%; in the assay with CDK4-cyclinD1 (setting [1]) it was 0%. In addition, the “%Inh” value in the assay on CDK4-cyclinD3 (setting [1]) amounted to 14%; in the assay on CDK4 (setting [1]) it was 0%; in the assay with CDK5, 0%; in the assay with CDK7, 0%.
With `Cc1cccc(Nc2nc(NCCN)ncc2C(N)=O)c1` [GSK1292139], the “%Inh” value in the assay on CDC2L2 was determined as 18%; in the assay with CDC2L5 (setting [1]), 0%; in the assay on CDK11 it was 0%; in the assay on CDK2, 0%; in the assay on CDK3, 5%; in the assay on CDK4-cyclinD1 (setting [1]) it was 0%. The “%Inh” value in the assay on CDK4-cyclinD3 (setting [1]) is reported as 6%; in the assay with CDK4 (setting [1]) it was 35%; in the assay on CDK5 it was 0%; in the assay on CDK7 it was 24%.
For `O=C1NC(=O)C(c2ccccc2Cl)=C1Nc1cccc(Cl)c1` [SB-342409], the “%Inh” value was determined as 13% in the assay on CDC2L2; 0% with CDC2L5 (setting [1]); 0% with CDK11; 1% in the assay with CDK2; 14% with CDK3; 7% in the assay on CDK4-cyclinD1 (setting [1]). In addition, the “%Inh” value in the assay with CDK4-cyclinD3 (setting [1]) is listed as 33%; with CDK4 (setting [1]), 0%; in the assay on CDK5, 0%; with CDK7, 42%.
Regarding `CN(C)c1ncnc2nc[nH]c12` [SKF-31736], the “%Inh” value in the assay on CDC2L2 came to 0%; in the assay on CDC2L5 (setting [1]), 11%; in the assay with CDK11 it was 0%; with CDK2, 0%; with CDK3, 17%; in the assay on CDK4-cyclinD1 (setting [1]) it was 0%. For the same compound, the “%Inh” value in the assay on CDK4-cyclinD3 (setting [1]) is 0%; in the assay on CDK4 (setting [1]), 25%; in the assay on CDK5, 0%; with CDK7, 0%.
As for `O=C(O)C(F)(F)F.O=c1[nH]ccc2nc(N[C@@H]3CCNC3)nc(Nc3ccc4c(c3)S(=O)(=O)CC4)c12` [GSK2181306], the “%Inh” value with CDC2L2 worked out at 0%; in the assay on CDC2L5 (setting [1]) it was 0%; with CDK11, 0%; with CDK2 it was 62%; with CDK3, 53%; with CDK4-cyclinD1 (setting [1]), 90.6%. Also, the “%Inh” value in the assay on CDK4-cyclinD3 (setting [1]) turned out to be 69%; in the assay on CDK4 (setting [1]) it was 50%; with CDK5, 76%; in the assay on CDK7, 85%.
For the compound `O=C(Nc1n[nH]c2nc(-c3ccccc3O)ccc12)C1CC1` [SB-711880], the “%Inh” value in the assay with CDC2L2 stood at 0%; with CDC2L5 (setting [1]), 11%; in the assay on CDK11, 0%; in the assay on CDK2 it was 37%; with CDK3, 22%; in the assay on CDK4-cyclinD1 (setting [1]), 25%. The “%Inh” value in the assay on CDK4-cyclinD3 (setting [1]) is recorded as 17%; with CDK4 (setting [1]), 0%; with CDK5, 0%; with CDK7 it was 7%.
On to `Cc1cccc(Nc2nc(N[C@H]3CCCC[C@H]3N)ncc2C(N)=O)c1.Cl` [GSK986310], for which the “%Inh” value in the assay with CDC2L2 is on record as 11%; in the assay on CDC2L5 (setting [1]), 0%; with CDK11, 24%; in the assay on CDK2, 0%; in the assay on CDK3 it was 24%; with CDK4-cyclinD1 (setting [1]) it was 0%. For the same compound, the “%Inh” value in the assay on CDK4-cyclinD3 (setting [1]) is 1%; in the assay on CDK4 (setting [1]), 0%; in the assay on CDK5 it was 5%; with CDK7, 48%.
